Screening data as filed in PubChem.
TGFb SMAD3 inh – blocks TGF-b signaling; Potency, µM (top dose mostly 46.1 µM), for the others: at the top dose activity, negative = inhibition, hits mostly inhibitors; 410,000 compounds, 1.2% hits; HepG2 CAGA-GFP TGF-b/SMAD3 reporter, GFP fluorescence, 18 h; TGF-beta stimulated, 500 pg/mL final; AID 588855; note: % is set by controls: 0 for no effect and ±100 for the full control effect; nearly all actives have a fitted effect of over 65% in size
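Inhibition was scored as loss of TGF-beta-induced (500 pg/mL final, 18 hours, 37 degrees C) GFP in HEPG2 cells carrying a CAGA-GFP reporter, in DMEM with 1% FBS. Well GFP was summed per cell; Activity was normalised to unstimulated and stimulated DMSO wells, then concentration-response fitting.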
ATXN2 expr inh – reduces ATXN2 reporter expression in HEK-293 cells | 360,000 compounds, 0.72% hits | HEK-293 ATXN2-luciferase reporter, luminescence, 24 h | AID 1745845 | Potency, µM (titrated, usually from 57 µM), for the others: top-dose activity change, negative = inhibition, actives largely listed as inhibitors; note: % is set by controls: 0 for no effect and ±100 for the full control effect; nearly all actives have a fitted effect of over 55% in size
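qHTS (up to 57 uM final) was run with 24 h compound exposure of reporter cells at 37 °C. Each well was multiplexed: SteadyGlo luminescence measured ATXN2-luciferase expression after a fluorogenic Gly-Phe-AFC viability readout (25 uM final).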
HepG2 viability – kills HepG2 cells in TGF-b inhibitor counter-screen | HepG2 CAGA-GFP viability, ATP luminescence, 18 h | Potency, µM (doses to about 46.1 µM), without a hit: at the highest dose activity change, negative = cytotoxicity, most hits filed as cytotoxic | 410,000 compounds, 0.76% hits | AID 588856
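CellTiter-Glo luminescence gave cytotoxicity after 18 hours at 37 degrees C. The cells were HepG2 CAGA-GFP in 1% FBS DMEM, stimulated with 500 pg/mL TGF-beta after compound addition. %Activity was normalised to no-cell wells (complete cell-killing) and DMSO (no toxicity), and curves were fitted and classified.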
ATXN viability – cell viability loss in ATXN counter-screen. 400,000 compounds, 0.49% hits. AID 651635. S2 cells (HEK-293 line with an ATXN2-luciferase reporter) viability, CellTiter-Fluor protease fluorescence, 24 h. Potency, µM (titrated, usually from 56.7 µM), hits mostly cytotoxic; note: nearly all actives have a fitted effect of over 40% in size
HT1080 IDH1KD tx – kills HT-1080 cells with IDH1 knockdown. HT-1080 IDH1 knockdown viability, ATP luminescence, 48 h. Potency, µM (titrated, usually from 46.1 µM), without a hit: at the highest dose activity, negative = toxicity, most hits filed as cytotoxic. 360,000 compounds, 2% hits. AID 686971;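 note: 0% = DMSO wells and -100% = cell-free medium wells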
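Assay cells: HT-1080 with IDH1 knockdown, 750 per well, RPMI/5% FBS. Exposure: 48 h at 37 °C following 2 h pre-incubation. Read: CellTiter-Glo luminescence; fitted concentration-response, curve class assigned.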
HT1080NT lethal – kills 2HG-producing HT-1080-NT fibrosarcoma cells | AID 686970 | 360,000 compounds, 1.6% hits | HT-1080-NT fibrosarcoma viability, CellTiter-Glo ATP luminescence, 48 h | Potency, µM (top dose mostly 46.1 µM), for the others: top-dose activity, negative = less viability, hits mostly cytotoxic;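 note: NT is the 2HG producing partner of a matched IDH1 knockdown line; 0% = DMSO-treated cells and -100% = media-only wells without cells; nearly all actives have a fitted effect of over 55% in size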
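Fibrosarcoma NT cells, 750 per well in 5% FBS RPMI, were exposed to compound for 48 hours. Viability: CellTiter-Glo luminescence.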
An asterisk follows results filed as active; i = inactive; u = inconclusive; x = no result given; ! = not confirmed by another sample; [ ] = remark or other dose. Sampled rows, rich in hits. Any-hit rate of the full collection: about 3.9%. Calls come from the whole dose curve; as a rule, active = well fitted curve in the direction sought with a large enough effect; inconclusive = small, poorly fitted or top-dose-only effect, or another doubt; inactive = no such curve, though single readings can be large; an effect the other way counts as inactive or inconclusive. Potency is the fitted concentration of half-maximal effect.

SMILES | TGFb SMAD3 inh | ATXN2 expr inh | HepG2 viability | ATXN viability | HT1080 IDH1KD tx | HT1080NT lethal
O=C(Nc1ccc2oc(=O)ccc2c1)c1ccc(-c2ccccc2[N+](=O)[O-])o1 | 20% | -12% | -1% | i | u | 18µM*
CCCn1nc(C(=O)Nc2nc(-c3ccccn3)cs2)c2ccccc2c1=O | u | 22µM* | -48% | i | u | u
Cc1ccccc1C1(CC(=O)N2CCCCC2C)CC(=O)N(Cc2cccnc2)C1=O (stereo unspecified) | x | x | x | i | x | x
CN1CCCN(C(=O)c2cccc(-c3ccc(C=C4C(=O)Nc5ccc(Cl)cc54)o3)c2)CC1 | x | 7.7µM* | x | x | x | x
COc1ccccc1C(=O)NC(=S)/C=C1/N(C)c2ccccc2C1(C)C | 22µM* | 0% | -3% | u | -77% | -15%
Cc1cccc(N2CCN(C(=O)c3cnn(-c4cccc(Cl)c4C)c3C3CCNCC3)CC2)c1C | 18µM* | x | -94% | x | x | x
CCCc1[nH]nc2c1C(c1ccsc1)C(C#N)=C(N)O2 (stereo unspecified) | -23% | x | 26% | i | 21µM* | u
CC1(C)S[C@@H]2C(C(=O)O)NC(=O)N2C1C(=O)O (stereo partly specified) | -4% | x | 13% | x | x | x
Cc1ccc(S(=O)(=O)Cc2nc(-c3ccc(C(=O)NCc4ccccc4)cc3)oc2C)cc1 | u | x | -41% | x | x | x
CC1CN(CC(=O)NCCC2COc3ccccc3O2)Cc2cc(Cl)ccc2O1 (stereo unspecified) | x | x | x | i | x | x
CCOC(=O)c1[nH]c2ccccc2c1NC(=O)c1cc(OC)cc(OC)c1 | -21% | -6% | -11% | i | x | x
COc1cc(C=C2CCC/C(=C\c3ccc(O)c(OC)c3)C2=O)ccc1O | x | 16µM* | x | 28µM* | x | x
CCOC(=O)c1[nH]c(C)c(C(=O)OCC(=O)NC(C)c2ccc(F)cc2)c1C (stereo unspecified) | 3% | x | 2% | i | 3.7µM* | 3.7µM*
CCCS(=O)(=O)c1ncc(Cl)c(C(=O)N(Cc2ccccc2)Cc2ccco2)n1 | 8.9µM* | x | 4µM* | x | x | x
CN(C)CCCN(C(=O)c1ccc2ccccc2c1)c1nc2cc3c(cc2s1)OCO3 | -29% | 25µM* | -39% | 32µM* | u | u
COC(=O)c1[nH]c2c(c1C)C(=O)CC(c1cccs1)C2 (stereo unspecified) | u | 4% | -14% | i | 1µM* | 1µM*
CN1CCN(c2ccc(CNS(=O)(=O)c3ccccc3)cc2)CC1 | -3% | 26% | 11% | i | 7% | 11%
CN(C)c1ccc(-c2[nH][nH]c(=O)c2NC(=O)c2ccccn2)cc1 | u | u | -111% | x | 21µM* | u
CC1(C)CC(=O)C(C2C3=C(CC(C)(C)CC3=O)Oc3ccccc32)C(=O)C1 (stereo unspecified) | 6% | 1% | -51% | i | -6% | 28%
CCCCC(CC)C(=O)Oc1ccc(O)c(C(C)(C)C)c1 (stereo unspecified) | 14µM* | -34% | -95% | u | 23µM* | 16µM*
COC(=O)Nc1ccc(S(=O)(=O)N2CCCc3ccccc32)cc1 | -23% | -10% | -21% | u | 1.4µM* | 8.9µM*
CC1CC(=O)c2c(cc3c(-c4c(O)cc(O)c5c(O)c6c(cc45)OC(C)CC6=O)c(O)cc(O)c3c2O)O1 (stereo unspecified) | u | 20µM* | -103% | i | 5.2µM* | 4.6µM*
COCCCNc1nnc(Cc2ccc(Cl)cc2)c(=O)[nH]1 | -5% | x | -14% | u | u | 0.92µM*
Nc1ncnc2c1ncn2C1OC(COP(=O)(O)O)C(O)C1O (stereo unspecified) | 5% | 53% | 19% | i | u | 7.3µM*
COc1ccccc1N(Cc1ccccc1)S(=O)(=O)c1cccc(C(=O)NC2CC(C)(C)NC(C)(C)C2)c1 | -15% | u | 13µM* | u | -24% | -25%
SMILES | TGFb SMAD3 inh | ATXN2 expr inh | HepG2 viability | ATXN viability | HT1080 IDH1KD tx | HT1080NT lethal
S=C(Nc1ccccc1)N1CCn2c1nc1ccccc12 | u | -6% | -27% | i | u | 1.4µM*
Cc1ccc2nc3[nH]c(=O)[nH]c(=O)c3c(N)c2c1 | 4% | 17% | -1% | i | -6% | 0%
Cc1cc(Cl)ccc1OCC(=O)N(Cc1sccc1C)C1CCS(=O)(=O)C1 (stereo unspecified) | x | x | -1% | x | x | x
c1ccc(-c2nc(NCc3ccco3)c3ccccc3n2)nc1 | -26% | u | -41% | u | u | -23%
O=c1oc2ccccc2c(O)c1Cc1cc(Cl)c2cccnc2c1O | 1% | u | -12% | i | -7% | -7%
CC[C@]12c3[nH]c4ccc(OC)cc4c3CCN1C(=O)C(CC(=O)NC/C=C(\C)CCC=C(C)C)C[C@@H]2C(=O)N1CCN(C(=O)C2CC2)CC1 (stereo partly specified) | u | u | -16% | u | -12% | -2%
Oc1ccccc1/C=N/Nc1ccccc1 | u | 44% | -38% | i | 9.2µM* | u
COc1ccc(-c2nnc(NC(=O)c3ccc4c(c3)OCCO4)o2)cc1 | -9% | -25% | 1% | i | -29% | -22%
COc1ccc(-c2c(-c3ccc(OC)c(C)c3O)n[nH]c2C)cc1 | 14µM* | u | -65% | x | 18µM* | u
O=c1[nH]c(C2CCN(S(=O)(=O)c3ccc4c(c3)OCCO4)CC2)nc2c1nnn2Cc1cccc(F)c1 | -30% | -11% | -3% | i | -12% | -9%
COc1ccc(C(=O)N2CCOc3ccc(CN4CCN(c5ccccn5)CC4)cc3C2)o1 | x | x | x | i | x | x
O[C@H]1C[C@H](c2ccc(Cl)cc2)N(CC2CCCCC2)C[C@@H]1n1cc(C2CC2)nn1 | u | u | 16µM* | 35µM* | u | u
Cc1ccc(NC(=O)c2c(NC(=O)C(F)(F)F)sc3c2CCCCC3)cc1 | 1.1µM* | x | -60% | x | x | x
Cc1oc(-c2ccc(Cl)cc2)nc1CS(=O)CC(=O)NCCCN1CC(C)CC(C)C1 (stereo unspecified) | u | -13% | -31% | i | u | 16µM*
CCN(CC)CCOc1ccc(/C(=C(/Cl)c2ccccc2)c2ccccc2)cc1 | u | 25µM*! | 10µM*! | x | 18µM*! | 18µM*
CCc1ccc(C(=O)CC2(O)C(=O)N(CCc3ccccc3)c3ccc(Cl)cc32)cc1 (stereo unspecified) | 13µM* | u | 20µM* | u | x | x
CCn1ccnc1CN(C)Cc1cn(-c2ccc(C)cc2)nc1-c1cccc(C)c1 | u | x | -81% | i | 26µM* | u
COc1cc(/C=C2\CC(C(C)(C)C)C/C(=C\c3cc(OC)c(OC)c(OC)c3)C2=O)cc(OC)c1OC (stereo unspecified) | 11µM* | u | -71% | u | 5.8µM* | 12µM*
